Reference: PubChem BioAssay AID1159580 (chemical genetic matrix, 2015)
Values joined by “and” are separate entries in the source; they are usually repeats but may differ in a detail not shown here. Equal values may be shown once. Hit rate of the full screen: of about 5,500 compounds, about 2,000 (36%) were called active. About 18% were inconclusive and are not listed. Cut-off read from the data, not from the text of the source: active = normalized growth mostly below about 0.91 (no sharp cut-off); inconclusive = no clear call, values can overlap the other calls; inactive = mostly above about 0.92. Some of the results follow.

Experiment: chemical genetic growth profiling, strain panel (AID 1159580);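 note: tested at 20 µM; growth read once vehicle control cultures reached saturation at 30 °C; 1 = growth at the plate median or of vehicle wells; lower values mean less growth of the strain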
Details: growth OD

Measured: normalized growth

Cc1cccc(C)c1NC1=NCCCS1
inactive: S. cerevisiae deletion strains, locus YJR075W, strain HOC1, active compounds read low 1.03 | S. cerevisiae deletion strains, locus YKL009W, strain mrt4, active compounds read low 0.968 | S. cerevisiae deletion strains, locus YKL068W, active compounds read low 0.977 | S. cerevisiae deletion strains, locus YKL085W, strain MDH1 (second series), active compounds read low 0.976 | S. cerevisiae deletion strains, locus YKL085W, strain MDH1, active compounds read low 0.976 | S. cerevisiae deletion strains, locus YKL160W, strain elf1, active compounds read low 1 | S. cerevisiae deletion strains, locus YKL190W, strain CNB1, active compounds read low 1.01 | S. cerevisiae deletion strains, locus YKR001C, strain vps1, active compounds read low 1 | S. cerevisiae deletion strains, locus YKR026C, strain gcn3, active compounds read low 1 | S. cerevisiae deletion strains, locus YKR091W, strain srl3, active compounds read low 1.01 | S. cerevisiae deletion strains, locus YLL001W, strain dnm1, active compounds read low 0.959 | S. cerevisiae deletion strains, locus YLL026W, active compounds read low 1 | S. cerevisiae deletion strains, locus YLL041C, strain sdh2, active compounds read low 1.02 | S. cerevisiae deletion strains, locus YLR027C, strain aat2, active compounds read low 1.01 | S. cerevisiae deletion strains, locus YLR039C, strain RIC1, active compounds read low 0.997 | S. cerevisiae deletion strains, locus YLR058C, strain SHM2, active compounds read low 0.996 | S. cerevisiae deletion strains, locus YLR102C, strain apc9, active compounds read low 0.989 | S. cerevisiae deletion strains, locus YLR113W, strain HOG1, active compounds read low 1.04 | S. cerevisiae deletion strains, locus YLR221C, strain rsa3, active compounds read low 0.994 | S. cerevisiae deletion strains, locus YLR258W, strain gsy2, active compounds read low 0.995 | S. cerevisiae deletion strains, locus YLR262C, strain YPT6 (second series), active compounds read low 1.03 | S. cerevisiae deletion strains, locus YLR262C, strain YPT6, active compounds read low 0.985 | S. cerevisiae deletion strains, locus YLR268W, strain sec22, active compounds read low 0.978 | S. cerevisiae deletion strains, locus YLR320W, strain mms22, active compounds read low 0.994 | S. cerevisiae deletion strains, locus YLR330W, strain CHS5, active compounds read low 0.991 | S. cerevisiae deletion strains, locus YLR342W, strain FKS1 (second series), active compounds read low 0.981 | S. cerevisiae deletion strains, locus YLR342W, strain FKS1, active compounds read low 0.998 | S. cerevisiae deletion strains, locus YLR357W, strain rsc2, active compounds read low 0.999 | S. cerevisiae deletion strains, locus YLR370C, strain arc18, active compounds read low 1.03 | S. cerevisiae deletion strains, locus YLR371W, strain rom2, active compounds read low 0.986 | S. cerevisiae deletion strains, locus YLR384C, strain iki3, active compounds read low 0.993 | S. cerevisiae deletion strains, locus YLR418C, strain cdc73, active compounds read low 0.986 | S. cerevisiae deletion strains, locus YML016C, strain PPZ1, active compounds read low 0.998 | S. cerevisiae deletion strains, locus YML032C, strain rad52, active compounds read low 0.998 | S. cerevisiae deletion strains, locus YML120C, strain ndi1, active compounds read low 1.01 | S. cerevisiae deletion strains, locus YML124C, strain tub3, active compounds read low 0.996 | S. cerevisiae deletion strains, locus YMR058W, strain fet3, active compounds read low 1.02 | S. cerevisiae deletion strains, locus YMR078C, strain ctf18, active compounds read low 0.98 | S. cerevisiae deletion strains, locus YMR125W, strain sto1, active compounds read low 0.986 | S. cerevisiae deletion strains, locus YMR129W, active compounds read low 1 | S. cerevisiae deletion strains, locus YMR205C, strain PFK2, active compounds read low 1.01 | S. cerevisiae deletion strains, locus YMR223W, strain ubp8, active compounds read low 0.969 | S. cerevisiae deletion strains, locus YMR231W, strain pep5, active compounds read low 1 | S. cerevisiae deletion strains, locus YMR307W, strain GAS1, active compounds read low 0.988 and 1 | S. cerevisiae deletion strains, locus YNL067W, strain RPL9B, active compounds read low 1.04 | S. cerevisiae deletion strains, locus YNL071W, strain lat1, active compounds read low 1.01 | S. cerevisiae deletion strains, locus YNL128W, strain TEP1, active compounds read low 0.991 | S. cerevisiae deletion strains, locus YNL153C, strain GIM3, active compounds read low 1.06 and 0.996 | S. cerevisiae deletion strains, locus YNL175C, strain NOP13, active compounds read low 0.988 | S. cerevisiae deletion strains, locus YNL183C, strain NPR1, active compounds read low 0.96 | S. cerevisiae deletion strains, locus YNL197C, strain WHI3, active compounds read low 1.01 | S. cerevisiae deletion strains, locus YNL209W, strain ssb2, active compounds read low 1.01 | S. cerevisiae deletion strains, locus YNL224C, strain SQS1, active compounds read low 1 | S. cerevisiae deletion strains, locus YNL233W, strain BNI4, active compounds read low 1.04 | S. cerevisiae deletion strains, locus YNL248C, strain rpa49, active compounds read low 0.997 | S. cerevisiae deletion strains, locus YNL250W, strain rad50, active compounds read low 0.926 | S. cerevisiae deletion strains, locus YNL271C, strain bni1, active compounds read low 0.985 | S. cerevisiae deletion strains, locus YNL298W, strain CLA4, active compounds read low 0.98 | S. cerevisiae deletion strains, locus YNL307C, strain MCK1, active compounds read low 0.983 | S. cerevisiae deletion strains, locus YNL322C, strain KRE1 (second series), active compounds read low 1.01 | S. cerevisiae deletion strains, locus YNL322C, strain KRE1, active compounds read low 1.01 | S. cerevisiae deletion strains, locus YNR049C, strain mso1, active compounds read low 0.999 | S. cerevisiae deletion strains, locus YNR052C, strain pop2, active compounds read low 0.974 | S. cerevisiae deletion strains, locus YOL006C, strain TOP1, active compounds read low 1.08 | S. cerevisiae deletion strains, locus YOL012C, strain htz1 1.34 | S. cerevisiae deletion strains, locus YOL147C, strain pex11, active compounds read low 0.984 | S. cerevisiae deletion strains, locus YOR001W, strain rrp6, active compounds read low 1.02 | S. cerevisiae deletion strains, locus YOR061W, strain CKA2, active compounds read low 1 | S. cerevisiae deletion strains, locus YOR069W, strain VPS5, active compounds read low 0.99 | S. cerevisiae deletion strains, locus YOR070C, strain gyp1, active compounds read low 1.01 | S. cerevisiae deletion strains, locus YOR080W, strain dia2, active compounds read low 0.999 | S. cerevisiae deletion strains, locus YOR083W, strain WHI5 (second series), active compounds read low 0.998 | S. cerevisiae deletion strains, locus YOR083W, strain WHI5, active compounds read low 1 | S. cerevisiae deletion strains, locus YOR106W, strain vam3, active compounds read low 1.04 | S. cerevisiae deletion strains, locus YOR136W, strain idh2, active compounds read low 0.995 | S. cerevisiae deletion strains, locus YOR144C, strain elg1, active compounds read low 0.994 | S. cerevisiae deletion strains, locus YOR184W, strain ser1, active compounds read low 0.976 | S. cerevisiae deletion strains, locus YOR231W, strain MKK1, active compounds read low 1.02 | S. cerevisiae deletion strains, locus YOR265W, strain rbl2, active compounds read low 1.01 | S. cerevisiae deletion strains, locus YOR270C, strain vph1, active compounds read low 1.03 | S. cerevisiae deletion strains, locus YOR290C, strain snf2, active compounds read low 1.01 | S. cerevisiae deletion strains, locus YOR316C, strain cot1, active compounds read low 0.99 | S. cerevisiae deletion strains, locus YPL051W, strain arl3, active compounds read low 0.999 | S. cerevisiae deletion strains, locus YPL055C, strain LGE1, active compounds read low 1.1 | S. cerevisiae deletion strains, locus YPL078C, strain atp4, active compounds read low 1.02 | S. cerevisiae deletion strains, locus YPL106C, strain sse1, active compounds read low 1.01 | S. cerevisiae deletion strains, locus YPL240C, strain hsp82, active compounds read low 0.999 | S. cerevisiae deletion strains, locus YPL241C, strain CIN2, active compounds read low 1.01 | S. cerevisiae deletion strains, locus YPL256C, strain CLN2, active compounds read low 1.04 | S. cerevisiae deletion strains, locus YPR119W, strain clb2, active compounds read low 0.985 | S. cerevisiae deletion strains, locus YPR141C, strain kar3, active compounds read low 0.982 | S. cerevisiae deletion strains, locus YPR163C, strain tif3, active compounds read low 0.979 | S. cerevisiae deletion strains, locus YPR167C, strain met16, active compounds read low 0.992 | S. cerevisiae deletion strains, strain wtn01, active compounds read low 0.973 | S. cerevisiae strains, strain wild type, active compounds read low 1
